Among all 330,000 compounds or so, about 1,400 (0.42%) were called active. This is one part of a sample in which actives are shown more often than they occur.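 How the source made its calls: active means inhibition above its plate's threshold, mean inhibition of all tested compounds on the plate plus 3 SD (cut at about 37% in these data); inactive means the rest.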
target: Orexin/Hypocretin receptor type 1 (Homo sapiens) (UniProt O43613); assay: blockers of orexin-A calcium signaling via HCRTR1 – fluorescence, CHO/OX1R cells, Fluo-8 calcium, primary screen (AID 434989); conditions: Fluo-8 calcium fluorescence, at 5 µM, active compounds read high;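 further: 0% = orexin A challenge wells and 100% = SB-334867-A antagonist wells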
Sequence (O43613 whole entry, looked up): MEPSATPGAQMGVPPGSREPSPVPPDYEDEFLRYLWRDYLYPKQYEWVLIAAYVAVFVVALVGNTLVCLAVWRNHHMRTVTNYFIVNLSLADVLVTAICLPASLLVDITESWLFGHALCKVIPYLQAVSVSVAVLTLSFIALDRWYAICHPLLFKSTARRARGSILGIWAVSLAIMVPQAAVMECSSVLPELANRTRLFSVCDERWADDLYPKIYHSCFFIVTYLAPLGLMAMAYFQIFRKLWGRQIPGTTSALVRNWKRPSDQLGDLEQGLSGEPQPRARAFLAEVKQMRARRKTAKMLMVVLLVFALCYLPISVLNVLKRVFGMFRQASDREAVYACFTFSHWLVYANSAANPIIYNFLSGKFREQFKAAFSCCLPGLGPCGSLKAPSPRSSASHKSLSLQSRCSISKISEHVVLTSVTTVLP

Row | Structure (SMILES) | inhibition
1 | CC[C@]12c3[nH]c4ccc(Cl)cc4c3CCN1C(=O)[C@@H](CC(=O)NCCCOC)C[C@@H]2C(=O)N1CCN(C(=O)c2ccco2)CC1 | -0.28% (inactive)
2 | O=C(NCCc1ccco1)c1ccc(OCc2cn3ccccc3n2)cc1 | -20.6% (inactive)
3 | O=C(CNC(=O)c1ccccc1)Oc1ccc([N+](=O)[O-])cc1 | -4.15% (inactive)
4 | CCCc1nc2c(c(=O)c3ccccc3n2C)c(=O)n1C1CCCCCC1 | 41.5% (active)
5 | N#C/C(=C1/CCCN1)c1ccccn1 | -3.72% (inactive)
6 | CCC(C(=O)NCc1ccc(OC)cc1)n1nc(C)n2c(cc3occc32)c1=O (centres undefined) | -43.4% (inactive)
7 | CCOc1ccccc1Nc1ccc2nonc2c1[N+](=O)[O-] | -9.48% (inactive)
8 | O=C(Nc1cccc(Br)c1)c1ccc2snnc2c1 | -1.56% (inactive)
9 | COc1ccccc1CNC(=O)C1CCCN(S(=O)(=O)c2cccc3cccnc23)C1 (centres undefined) | 79.2% (active)
10 | O=C(COC(=O)C1CCCO1)Nc1nc(-c2ccc(F)cc2)cs1 (centres undefined) | -7.58% (inactive)
11 | CCN(CC)CCCNC(=O)CCc1ccccc1 | -15% (inactive)
12 | Oc1ccc(N=Nc2nccs2)c(O)c1 | -44.9% (inactive)
13 | Cc1nn(-c2ccccc2)nc1C(=O)OCC(=O)N1CCCCC1C (centres undefined) | -14.9% (inactive)
14 | COc1cccc(C(=O)NC(=O)Nc2nc(C)cc(C(F)(F)F)n2)c1 | 43.9% (active)
15 | Cc1noc(C)c1NC(=O)Nc1cccc2c1O[C@H](CN(C)S(=O)(=O)c1c(C)noc1C)[C@@H](C)CN([C@H](C)CO)C2=O | -19.7% (inactive)
16 | N#CC(=C1CCCC1)c1nc(-c2ccc(Cl)cc2)cs1 | -23.8% (inactive)
17 | CCN1/C(=C\c2ccc3ccccc3[n+]2CC)Sc2cc(C)ccc21 | 54.6% (active)
18 | O=C1c2ccccc2C(=O)N1c1cccc2ccccc12 | -17% (inactive)
19 | Cn1c(N)c(C(=O)COC(=O)c2cnc(Cl)c(Cl)c2)c(=O)n(C)c1=O | -7.14% (inactive)
20 | O=C(CCCOc1ccccc1)NNC(=O)c1ccc(Cl)cc1 | -15.2% (inactive)
21 | COc1cccc(/C=N/NC(=O)c2[nH]nc3c2CCc2ccccc2-3)c1O | 38.6% (active)
22 | COc1ccc(CNC(=O)C[C@H]2C[C@H](C(=O)N3CCOCC3)[C@@]3(CCC4CCCC4)c4[nH]c5ccc(Cl)cc5c4CCN3C2=O)cc1OC | 19.8% (inactive)
23 | CCC(C(=O)Nc1ccc2c(c1)OCCO2)c1ccccc1 (centres undefined) | 3.71% (inactive)
24 | COc1ccc(NC(=O)CNc2cc(S(=O)(=O)N3CCOCC3)ccc2N2CCOCC2)c(OC)c1 | -10.3% (inactive)

— PubChem BioAssay AID434989 (The Scripps Research Institute Molecular Screening Center, 2010)
